Compound activity: PubChem BioAssay, National Center for Advancing Translational Sciences (NCATS)
B2AR arrestin – beta2AR (human) beta-arrestin recruitment activity. P07550. beta-arrestin recruitment to beta2AR, cell-based reporter. Potency, µM (doses to about 46.1 µM), actives largely listed as activators. 0.02% of 330,000 active. AID 492947; note: nearly all actives have a fitted effect of over 65% in size
Gal4-VP16 FLuc – inhibits Gal4-VP16 luciferase reporter, ROR gamma counter-screen. Drosophila S2 Gal4-VP16 UAS-luciferase, luminescence, 20 h. Potency, µM (series often up to 53.6 µM), usual class: inhibitors. 3.5% of 310,000 active. AID 2546;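 note: Gal4-VP16 expression switched on by copper sulfate through the metallothionein promoter; nearly all actives have a fitted effect of over 50% in size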
RORg inh – inhibitors of mouse ROR gamma transcriptional activity; 5.4% of 310,000 active; P51450; Drosophila S2 Gal4-RORgamma UAS-luciferase reporter, 20 h; Potency, µM (highest dose often 53.6 µM), most hits filed as inhibitors; AID 2551; note: nearly all actives have a fitted effect of over 60% in size
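Stably transfected Drosophila Schneider cells are the test system, with ROR gamma fused to Gal4 and luciferase under UAS control; luminescence is read after 20 hr of 700 uM copper sulfate induction at ambient temperature.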
NPSR antagonist – neuropeptide S receptor (human) antagonism, cAMP. Q6W5P4. CHO-NPSR cells, cAMP TR-FRET, antagonist mode. Potency, µM (series often up to 38.3 µM), usual class: inhibitors. 1% of 220,000 active. AID 1461; note: nearly all actives have a fitted effect of over 50% in size
Target sequence (Q6W5P4 whole entry, looked up): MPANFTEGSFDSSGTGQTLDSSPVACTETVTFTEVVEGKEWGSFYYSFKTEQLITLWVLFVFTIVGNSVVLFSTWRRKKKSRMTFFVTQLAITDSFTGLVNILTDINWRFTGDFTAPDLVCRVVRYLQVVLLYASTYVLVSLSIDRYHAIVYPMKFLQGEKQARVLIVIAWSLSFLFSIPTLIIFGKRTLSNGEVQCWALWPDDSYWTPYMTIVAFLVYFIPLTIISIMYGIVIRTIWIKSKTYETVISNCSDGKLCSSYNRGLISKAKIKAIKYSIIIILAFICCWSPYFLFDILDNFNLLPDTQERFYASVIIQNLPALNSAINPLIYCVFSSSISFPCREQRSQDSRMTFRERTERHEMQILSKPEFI
A number is an active result; 0 = inactive; ? = inconclusive; - = not tested or not shown; [ ] = dose if it differs, or a comment. Sampled rows, rich in hits. Any-hit rate of the full collection: about 5.7%. Calls come from the whole dose curve; as a rule, active = well fitted curve in the direction sought with a large enough effect; inconclusive = small, poorly fitted or top-dose-only effect, or another doubt; inactive = no such curve, though single readings can be large; an effect the other way counts as inactive or inconclusive.

SMILES	B2AR arrestin	Gal4-VP16 FLuc	RORg inh	NPSR antagonist
COc1ccc(C2CC(c3ccccc3)Nc3nc(NC(=O)c4cccs4)nn32)cc1 (centres undefined)	0	5.6µM	2.8µM	?
CC1CC1C(=O)Nc1nc(-c2ccccc2)cs1 (centres undefined)	0	0	0	0
COc1cccc(/C=N\NC(=O)Cn2nnc3ccccc32)c1O	0	3.2µM	1.3µM	0
COC(=O)C(Cc1c[nH]c2ccccc12)NC(C)=O (centres undefined)	0	0	14.1µM	0
CCCOc1ccc(Oc2nc(-c3ccncc3)nc3ccccc23)cc1	0	0	0	?
CCOC(=O)c1ccccc1NC(=S)N1CCC(C)CC1	0	?	13µM	0
Oc1ccc(O)c(-c2cnns2)c1	0	?	3.2µM	0
COc1cc(OC)cc(C(=O)NCC(=O)OCc2ccc(Cl)c(Cl)c2)c1	0	-	-	-
O=C(c1ccccc1)N(Cc1nc2ccccc2c(=O)[nH]1)C1CCCCC1	0	0	?	0
CCc1ccccc1N(CC(=O)NCCc1ccccc1)C(=O)CCC(=O)Nc1ccccn1	0	0	?	-
O=C(c1csnn1)N1CCC2(CC1)CCN(c1ccncc1)CC2	-	0	0	-
Fc1ccccc1NC(=S)NCc1ccc(Cl)cc1	0	?	11.2µM	-
Cc1ccc(-c2nc(CS(=O)CC(=O)NCc3ccc(F)cc3)c(C)o2)cc1 (centres undefined)	0	0	11.2µM	-
COc1ccc(CNC(=S)Nc2cc(OC)ccc2OC)cc1	0	?	17.8µM	0
Cc1ccc(C(C)C)c(OCC(=O)Nc2ccccc2N2CCN(C)CC2)c1	0	12.6µM	?	?
CC(=O)OC[C@@H]1O[C@H](C/C=N\O[C@@H](C)c2cn([C@H](CO)Cc3ccccc3)nn2)C=C[C@@H]1OC(C)=O	-	0[10 µM]	0[10 µM]	-
CCOC(=O)COc1c(Cl)cc(C2NC(=S)NC(c3ccccc3)=C2C(C)=O)cc1OCC (centres undefined)	0	3.16µM	3.55µM	0
Cc1ccc(-n2c(C)cc(/C=N/NC(=O)c3ccncc3)c2C)cc1C	0	?	4µM	0
c1ccc2nc(-c3nc4ccccc4o3)ccc2c1	0	10µM	0	0
COc1ccc(CCNC(=S)Nc2cccc3ccccc23)cc1	0	11µM	5µM	0
O=C(NC(=S)N(CCO)Cc1ccccc1)c1ccc(F)cc1Cl	0	2.8µM	0.56µM	-
C=C(C)COc1ccc(-c2[nH]ncc2Oc2cccc(OC)c2)c(O)c1	0	?	6.3µM	?
C/C(=N\N=C1\NC(=O)C(Cc2ccccc2)S1)c1ccccc1 (centres undefined)	0	0	10µM	0
C/C(=N\NC(=O)C1COc2ccccc2O1)c1cc2ccccc2o1 (centres undefined)	0	0	0	0
CCOC(=O)c1ccc(NC(=O)c2nc[nH]c2C(=O)N2CCC(C)CC2)cc1	0	?	10µM	0
SMILES	B2AR arrestin	Gal4-VP16 FLuc	RORg inh	NPSR antagonist
C=C1CCN(C(CC(C)C)C(=O)NN2CCOCC2)S(=O)(=O)c2ccccc21 (centres undefined)	-	0	0	-
O=C(NCCc1ccccn1)c1ccc(OC2CCN(CCc3ccccc3)CC2)cc1	0	0	0	-
CCOCCCN1CN(Cc2ccccc2)CNC1=S	0	3.5µM	2.5µM	0
O=C(NCC1CCCO1)Nc1cccc(Cl)c1 (centres undefined)	0	0	0	0
CCNc1ncc2nc(CCc3ccccc3)c(=O)n(Cc3cccc(OC)c3)c2n1	-	0	0	-
COc1ccc(C2/C=C\CN([S+](=O)([O-])c3ccc4ccccc4c3)C(C)C(=O)N2Cc2ccc(F)cc2)cc1 (centres undefined)	-	0	0	-
CCN=c1scc(-c2ccco2)n1/N=C/c1ccc(O)cc1	0	0.5µM	0.1µM	0
O=C(NC(=S)Nc1ccccc1)c1cccs1	?	8.9µM	5µM	-
O=C1C(=O)N(CCCn2ccnc2)C(c2ccccn2)/C1=C(/O)c1ccccc1 (centres undefined)	0	0	0	0
CCC1CCCCN1CCCNC(=O)CCC(=O)N1CC(C)Oc2ccccc21 (centres undefined)	0	0	0	-
O=C(/C=C/c1ccc(F)cc1)N1CCc2ccccc2C1	0	-	-	-
Cn1cc(Br)c(C(=O)NC(=S)N2CCN(c3ccccn3)CC2)n1	0	12.6µM	3.98µM	0
O=C(NC(NC(=S)Nc1ccccc1)C(Cl)(Cl)Cl)c1cccc(Cl)c1 (centres undefined)	0	?	11µM	13µM
COC(=O)c1ccc(N2CCN(C)CC2)c(NC(=O)c2ccc(-c3ccc(Cl)cc3)o2)c1	0	0	0	-
O=C(COC(=O)[C@H](Cc1c[nH]c2ccccc12)NC(=O)c1ccc(Cl)cc1)Nc1ccc2c(c1)OCO2	0	0	0	0
O=C(Nc1nc(-c2ccccc2)cs1)c1ccccc1NS(=O)(=O)c1ccc(F)cc1	0	5.62µM	?	?
Cc1ccccc1NC(=O)CSc1nc2c(c(-c3ccco3)c1C#N)CCCC2	0	0	?	10µM
CC1CN(C(=O)N2c3ccccc3Sc3ccccc32)CC(C)O1 (centres undefined)	0	3.5µM	0	0
CCN(CC)S(=O)(=O)c1ccc(C(=O)NC(=S)N(CCO)Cc2ccccc2)cc1	0	3.2µM	1.1µM	-
COc1ccccc1-c1cc(C(F)(F)F)nc(S(=O)(=O)CCCC(=O)Nc2cccnc2Cl)n1	0	8.9µM	4µM	?
Cc1cc(C(=O)N/N=C/c2cccc([N+](=O)[O-])c2O)n[nH]1	0	?	13µM	0
CS(=O)(=O)Nc1cccc(-c2ccc3ncnc(NC4CCNCC4)c3c2)c1	-	0	0	-
C[C@H](CO)N1C[C@H](C)[C@@H](CN(C)S(C)(=O)=O)Oc2ccc(NC(=O)CCC(F)(F)F)cc2C1=O	0	-	-	-
Cc1nc2cc(NS(=O)(=O)c3c(C)c(C)cc(C)c3C)ccc2s1	0	11µM	?	?
O=C(CCCN1C(=O)/C(=C/c2ccccc2)SC1=S)Nc1cccc(O)c1	0	7.08µM	?	0
SMILES	B2AR arrestin	Gal4-VP16 FLuc	RORg inh	NPSR antagonist
CCOc1ccccc1/C=N/Nc1ccc(Cl)nn1	0	0	0	-
COc1cc([C@@H]2Oc3cc([C@H]4Oc5cc(O)cc(O)c5C(=O)[C@H]4O)ccc3O[C@H]2CO)ccc1O	-	0	0	-
CN(C)CCNc1oc(/C=C/c2ccccc2)nc1C#N	0	0	0	10µM
O=c1cc(-c2cccs2)oc2ccc(Cl)cc12	0	0	0	0
COc1cccc(N(C(=O)CCl)C(C(=O)NCCc2ccccc2)c2cccs2)c1 (centres undefined)	0	0	13µM	0
COc1cc2[nH]c(=S)n(CCN3CCOCC3)c(=O)c2cc1OC	0	0	?	0
CN1CCN(S(=O)(=O)c2ccc(NC(=S)NC(=O)c3ccc(Cl)cc3)cc2)CC1	0	?	3.2µM	0
COc1ccc(OC)c(-n2c(-c3cnccn3)n[nH]c2=S)c1	0	0	0	?
O=C(Nc1nnc(-c2ccccc2Cl)o1)c1ccco1	0	5µM	2.8µM	0
Cc1ccc(OCC(=O)Nc2cc(S(=O)(=O)N3CCOCC3)ccc2Cl)c([N+](=O)[O-])n1	0	0	0	0
S=c1[nH]c2ccccc2o1	0	0[10 µM]	28µM	0
